Screening results from PubChem BioAssay.
ELG1 DNA repair: ELG1-dependent DNA repair inhibition; HEK293T ELG1-luciferase reporter, luminescence, 16 h; DNA damage induced by 5-fluorouridine; Potency, µM (top dose mostly 46.1 µM), without a hit: top-dose activity change, negative = inhibition, actives largely listed as inhibitors; 2.3% of 330,000 active; AID 504467; further: on the % scale 0 is the no-effect control and ±100 the full control effect; nearly all actives have a fitted effect of over 55% in size
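Overnight (16 hr) co-exposure of 2,000 cells/well to 5-fluorouridine and compound at 37 °C preceded detection. Luciferase was quantified via ONE-Glo luminescence; loss of signal denotes inhibition.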
SMN2 splice up: enhancers of SMN2 splice variant expression; HEK293 SMN2-luciferase splicing reporter, luminescence, 30-36 h; 2.8% of 210,000 active; Potency, µM (highest dose often 46.1 µM), for inactives: top-dose activity change, positive = activation, hits mostly activators; further: % of control where 0% means no effect; nearly all actives have a fitted effect of over 55% in size
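qHTS luciferase splicing reporter: luminescence rises when SMN2 exon 7 is included in transfected HEK293 cells. Compound exposure lasted 30-36 h at 37C, with 4.5 mM final sodium butyrate as control, followed by a ONE-Glo read.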
ELG1 genotox: inducers of genotoxicity in HEK293T ELG1-luciferase cells | HEK293T ELG1-luciferase reporter, luminescence, 16 h | Potency, µM (titrated, usually from 46 µM), for the others: at the highest dose activity change, positive = activation, most hits filed as activators | 1.3% of 330,000 active | AID 504466; further: % of control where 0% means no effect; nearly all actives have a fitted effect of over 60% in size
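Genotoxicity was scored as increased ELG1-luciferase reporter signal, measured by ONE-Glo luminescence (30 min, room temperature). Compound or vehicle exposure of the HEK293T reporter cells lasted 16 hr at 37°C.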
NPC1 promoter act: activates the NPC1 promoter. Huh7 NPC1 promoter luciferase reporter, 24 h. Potency, µM (doses to about 9.22 µM), without a hit: at the top dose activation, most hits filed as activators. AID 485313. 2.4% of 320,000 active; further: % of control where 0% means no effect; nearly all actives have a fitted effect of over 60% in size
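Luminescence from an NPC1 promoter-driven luciferase reporter in stably transfected Huh7 cells was measured after 24 h compound treatment at 37 °C, followed by 10 min ambient incubation with luciferase detection reagent.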
Rab9 promoter act: activators of Rab9 promoter; Huh7 Rab9 promoter-luciferase reporter, luminescence, 24 h; Potency, µM (series often up to 9.22 µM), inactives show top-dose activation, negative = inhibition, actives largely listed as activators; 2.8% of 320,000 active; AID 485297; further: % of control where 0% means no effect; nearly all actives have a fitted effect of over 60% in size
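Huh7 cells stably carrying Rab9 promoter–luciferase reporter, plated 1500 cells/well, compound added after 2 h and incubated 24 h at 37 °C; luciferase luminescence then read after 10 min with detection reagent.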
FLuc counter: counter-screen for miR-21 project: firefly luciferase inhibitors or activators; 6.9% of 360,000 active; P08659; AID 588342; purified FLuc, Km substrates, luminescence inhibition; Potency, µM (doses to about 57.5 µM), inactives show at the top dose activity change, negative = inhibition, actives largely listed as inhibitors;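 further: plate controls were vehicle for no effect and reference inhibitor for full effect; nearly all actives have a fitted effect of over 55% in size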
Target sequence (P08659 whole entry, looked up): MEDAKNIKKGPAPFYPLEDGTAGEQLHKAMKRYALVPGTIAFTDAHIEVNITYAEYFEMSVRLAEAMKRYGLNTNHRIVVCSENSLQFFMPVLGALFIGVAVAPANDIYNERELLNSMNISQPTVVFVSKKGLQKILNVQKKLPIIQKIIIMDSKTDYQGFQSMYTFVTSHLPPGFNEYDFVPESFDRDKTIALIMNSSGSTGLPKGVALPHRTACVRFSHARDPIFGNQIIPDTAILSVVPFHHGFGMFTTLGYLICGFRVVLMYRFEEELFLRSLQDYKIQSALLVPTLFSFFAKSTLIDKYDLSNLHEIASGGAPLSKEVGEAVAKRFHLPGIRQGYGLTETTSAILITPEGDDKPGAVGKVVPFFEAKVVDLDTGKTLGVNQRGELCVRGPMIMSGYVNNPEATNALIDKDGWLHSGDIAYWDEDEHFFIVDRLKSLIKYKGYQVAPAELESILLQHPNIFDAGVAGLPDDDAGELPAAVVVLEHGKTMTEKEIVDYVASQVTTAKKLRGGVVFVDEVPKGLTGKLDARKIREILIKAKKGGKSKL
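Biochemical qHTS of compounds, final roughly 60 µM downward over six points, against 10 nM purified firefly luciferase using Km concentrations of substrates (10 uM D-luciferin, 10 uM ATP) in Tris acetate pH 7.5 buffer; luminescence output.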
* marks the source's active call; other numbers are inactive results; u = inconclusive; x = no result shown; [ ] = remark or other dose. Shown are actives, neighbours in structure and some others; about 9.3% of the full set was active somewhere. The call rests on the fitted dose curve; in most records, active means well fitted curve in the direction sought with a large enough effect; inconclusive means small, poorly fitted or top-dose-only effect, or another doubt; inactive means no such curve, though single readings can be large; an effect the other way counts as inactive or inconclusive. Potency means the concentration at half of the fitted maximal effect.

SMILES	ELG1 DNA repair	SMN2 splice up	ELG1 genotox	NPC1 promoter act	Rab9 promoter act	FLuc counter
CCOC(=O)c1cccc(NC(=O)c2ccc3c(c2)OCO3)c1	u	x	u	0.398µM*	0.224µM*	8.49µM*
Cc1noc(C)c1-c1ccc2ncnc(NCc3ccccc3)c2c1	x	2.82µM*	x	x	x	x
O=C(Nc1ncccc1O)c1ccc(Oc2ccccc2)cc1	u	x	9.2µM*	1.78µM*	2.82µM*	6.75µM*
O=C(NC(Cc1ccccc1)C(=O)O)/C(=C/c1ccc([N+](=O)[O-])cc1)NC(=O)c1ccccc1 (configuration not stated)	4.0%	x	0.3%	0.1%	1.1%	-2.6%
CC(C)C(=O)N1CCN(c2ccc(NC(=O)COc3ccccc3[N+](=O)[O-])cc2)CC1	9.2µM*	-81.0%	-25.5%	-2.3%	-30.8%	3.7%
CC(=O)NNC(=O)c1sc(=S)n2c1[nH]c(=O)c1sccc12	u	3.9%	-0.7%	-3.8%	-3.6%	19µM*
COc1cccc2c1nc(C)c1cc(C)oc12	u	u	u	20.0%	27.1%	21.3µM*
CCn1c(C)nc2cc(C(=O)N/N=C/c3ccccc3)ccc21	u	17.8µM*	9.2µM*	3.16µM*	3.55µM*	21.3µM*
CCc1ccc(OC(=O)c2ccn(CC)n2)cc1	12.1%	2.9%	3.2%	0.3%	2.6%	15.1µM*
Cc1nc2ccc(NS(=O)(=O)c3ccc(F)c(C)c3)cc2[nH]1	u	x	1.2%	-15.4%	-22.1%	-3.4%
CSc1ccccc1NC(=O)CO/N=C(\C)c1cc2ccccc2o1	u	-60.8%	17.3%	-2.0%	0.5%	u
Nc1ccc(C(=O)N2N=C(c3ccccc3)CC2(O)C(F)(F)F)cc1 (configuration not stated)	-0.6%	x	0.1%	14.5%	2.4%	12µM*
Cc1cccc2c(N=Nc3ccccc3)c(O)[nH]c12	u	x	5.17µM*	1.41µM*	2µM*	1.51µM*
CCCn1cnc2cc(NCc3cccs3)ccc21	u	x	u	u	u	19µM*
O=C(O)c1ccc(-c2nnc(-c3ccccc3)o2)cc1	u	x	u	0.316µM*	u	5.36µM*
Cc1cc(C(=O)NNC(=O)c2cccc(Cl)c2)no1	7.6%	x	0.9%	2.2%	17.2%	1.4%
CC(C)[C@H](NC(=O)N1CCn2c1nc1ccccc12)C(=O)NCC1CCCO1 (some centres not stated)	5.3%	x	0.1%	-1.3%	1.0%	5.3%
COc1cccc(/C=C2\SC(=S)N(C(C(=O)O)c3ccccc3)C2=O)c1OC (configuration not stated)	-5.4%	x	-0.1%	0.1%	-4.4%	u
COc1ccc(-c2cccc(NC(=O)c3ccc4c(c3)OCO4)c2)nn1	u	x	-16.9%	3.2%	-7.8%	15.1µM*
CC1CCN(c2cc3c(cc2F)c(=O)c(S(=O)(=O)c2cccc(Cl)c2)cn3Cc2ccccc2)CC1	x	x	x	x	x	0.1%
COc1ccccc1NC(=O)c1cc(C)nc2ccccc12	-11.8%	0.1%	-1.8%	3.1%	-0.9%	-1.3%
Cc1ccc(C(=O)Nc2cc(C(C)C)c(O)c(C(C)C)c2)cc1	u	10.9%	-6.9%	1.1%	-0.3%	23.9µM*
O=C(COC(=O)c1ccc(F)cc1F)c1ccc[nH]1	16.9%	x	2.9%	1.3%	-2.5%	19µM*
O=C(NCc1ccc(Cl)cc1)c1cccc(NC2=NC3CS(=O)(=O)CC3S2)c1 (configuration not stated)	-2.1%	x	0.2%	2.4%	1.9%	1.2%
CCCNC(=O)COC(=O)c1ccccc1OCC(=O)Nc1ccc(Br)cc1	14.4%	-3.5%	7.4%	-4.4%	-3.6%	-2.1%
SMILES	ELG1 DNA repair	SMN2 splice up	ELG1 genotox	NPC1 promoter act	Rab9 promoter act	FLuc counter
CN(C)S(=O)(=O)N1CCC(c2ccc(F)cc2)C(COc2ccc3c(c2)OCO3)C1 (configuration not stated)	16.4µM*	-22.2%	-2.8%	1.5%	7.5%	-0.9%
COc1cccc(NC(=O)NC2CCCCCCC2)c1	u	x	u	3.55µM*	u	10.7µM*
COc1ccc(NC(=O)c2cc3ccccc3cc2OC)cc1OC	-5.3%	x	1.5%	-1.7%	13.4%	26.9µM*
Cc1ccc(C)c(C(=O)CSc2nnnn2C(C)C)c1	u	u	u	14.5%	28.9%	u
Cc1ccc(/C=c2\s/c(=C(/C#N)C(=O)N3CCCC3)n(Cc3ccco3)c2=O)s1	12.6µM*	-33.6%	-4.0%	-5.0%	0.0%	-0.4%
C[C@H]1Cc2c(COc3ccccc3)nc3c(c2CO1)CN(S(=O)(=O)c1ccc(C#N)cc1)CC3	x	0.2%[9.22 µM]	x	x	x	x
CCOC(=O)Nc1nnc(-c2ccc(OC)cc2)s1	u	17.8%	u	20.8%	u	4.78µM*
Cc1cc(C)cc(NC(=O)Cn2c(=O)n(C(C)C)c(=O)c3oc4ccccc4c32)c1	x	x	x	x	x	1.4%
COc1cccc(NC(=O)CSc2cc(C)[nH]c(=O)n2)c1	x	x	x	x	x	1.9%
COc1ccc(Cl)cc1CN1CCN(c2nc(C)cc(C)c2C#N)CC1	-10.2%	-38.1%	-14.6%	-1.6%	-10.1%	-1.9%
CC1=C(C(=O)Nc2cc(Cl)ccc2C)C(c2sccc2C)n2ncnc2N1 (configuration not stated)	x	x	x	x	x	-0.6%
CC(=O)c1ccc(Nc2nc(=O)c3cccnc3s2)cc1	x	u	x	x	x	-9.8%
CC(=O)Nc1ccc(/C=N/NC(=O)c2cc3ccccc3nc2C)cc1	u	6.7%	1.1%	-1.0%	-1.8%	-18.1%
C/C(=N\Nc1nc2ccccc2s1)c1ccc2c(c1)OCO2	u	17.8µM*	u	27.0%	u	9.53µM*
COc1ccc(NC(=O)CSc2ccc3ccccc3c2)cc1S(=O)(=O)N1CCCCC1	u	-75.0%	-3.6%	-1.4%	-9.3%	u
COc1ccccc1Nc1nc2cc(C)ccc2cc1C#N	6.0%	x	3.4%	11.0%	0.3%	4.6%
COc1cc(/C=N/Nc2nncn2/N=C/c2ccc(O)c(OC)c2)ccc1O	u	25.1µM*	-7.0%	u	u	0.379µM*
CCOc1ccc(NC(=O)C2C3C=CC4(O3)C2C(=O)N(Cc2cccnc2)C4C(=O)NC2CCCCC2)cc1 (configuration not stated)	8.0%	x	1.1%	2.1%	0.0%	-2.3%
COc1ccc(-c2nc(SCC(=O)NC3CCCC3)c(-c3ccccc3)[nH]2)cc1OC	x	9.5%	x	x	x	19µM*
O=C(Nc1ccc(NC(=O)c2ccco2)cc1)c1ccc2c(c1)OCCO2	u	6.8%	u	-4.5%	-17.0%	u
CN(C)c1ccc(NC(=O)/C=C/c2c(Cl)cccc2Cl)cc1	u	u	5.1%	11.4%	24.7%	8.49µM*
CCOc1ccc2nc(NC(=O)Cn3c(C)csc3=O)sc2c1	u	x	11.7%	14.1%	6.7%	4.78µM*
